Data published in PubChem BioAssay (NCI).
Compounds without any hit were thinned out: in the full panel of roughly 83,000, 20% have a hit.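 A percent growth of 40 corresponds to 60% growth inhibition; 0 means no net growth; -100 means all cells died. Active threshold: below 10.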 Active and inactive are the calls of the source.

Key:
Assay in all cases: NCI-60 one-dose screen, 48 h (100 = growth as untreated, 0 = no growth, -100 = all killed)
Conditions in all cases: 10 µM unless noted
[1] = test system: NCI-H23 lung
[2] = test system: NCI-H226 lung
[3] = test system: NCI-H322M lung
[4] = test system: HOP-62 NSCLC
[5] = test system: NCI-H460 lung
[6] = test system: HOP-92 NSCLC
[7] = test system: NCI-H522 lung
[8] = test system: A549/ATCC NSCLC
[9] = test system: 786-0 renal
[10] = test system: COLO 205 colon
[11] = test system: DU-145 prostate
[12] = test system: K-562 leukemia
[13] = test system: MALME-3M melanoma
[14] = test system: MDA-MB-231 breast
[15] = test system: RXF 393 renal
[16] = test system: SF-268 CNS
[17] = test system: SF-295 CNS
[18] = test system: SF-539 CNS
[19] = test system: UACC-257 melanoma
[20] = test system: M14 melanoma

Measured: growth

O=c1cc(/C(=C2/C=CC=N2)c2ccc[nH]2)c2cc(Cl)ccc2o1
inactive: [1] 62.3% | [2] 35% | [3] 55.8% | [4] 50.4% | [5] 24.3% | [6] 66.5% | [7] 56.1% | [8] 55.2% | [9] 22.4% | [10] 87.2% | [11] 47% | [12] 24.8% | [13] 66.6% | [14] 71% | [16] 56.4% | [17] 13.9% | [18] 16.1% | [19] 38.3% | [20] 35.5%
active: [15] -29.1%

Cc1ccc2oc(=O)cc(C3c4ccc([nH]4)C(c4cc(=O)oc5ccc(C)cc45)c4ccc([nH]4)C(c4cc(=O)oc5ccc(C)cc45)c4ccc([nH]4)C(c4cc(=O)oc5ccc(C)cc45)c4ccc3[nH]4)c2c1 (stereo not given)
active: [1] -53.2% | [2] -39.2% | [3] -10.2% | [4] -68.2% | [5] -66.4% | [6] -24.1% | [7] -63.5% | [8] -24.6% | [9] -58.9% | [10] -80.6% | [11] -46.3% | [12] -26% | [13] -35.1% | [14] -53.8% | [15] -87.3% | [16] -39.5% | [17] -78.2% | [18] -75.1% | [19] -67.7% | [20] -71.9%

Cn1c(=O)c2c(nc3n(-c4ccc(Cl)cc4Cl)c(Sc4nc(-c5ccccc5)c(C#N)c(=O)[nH]4)cn23)n(C)c1=O
inactive: [1] 65% | [2] 56.4% | [3] 26.4% | [4] 54.8% | [5] 13.9% | [6] 34.4% | [7] 59.6% | [8] 20.9% | [9] 15.1% | [10] 71.8% | [11] 50.5% | [12] 84% | [13] 45.2% | [14] 27.7% | [15] 59.1% | [16] 61.9% | [17] 44.4% | [18] 30.6% | [19] 99.9% | [20] 84%

CCCCn1c(-c2ccc(C(=O)O/N=C(\N)c3ccc4ccccc4c3)cc2)nc(-c2ccccc2)c1-c1ccccc1
inactive: [1] 65% | [2] 61.7% | [3] 80.8% | [4] 91.5% | [5] 26.3% | [6] 77.6% | [7] 71.7% | [8] 42% | [9] 77.8% | [10] 90.8% | [11] 65.3% | [12] 11.9% | [13] 93.4% | [14] 70% | [15] 58.2% | [16] 48.9% | [17] 81% | [18] 81.3% | [19] 98.3% | [20] 82.6%

CC(=O)O[C@H]1CC[C@]2(C)[C@H]3CC=C4[C@@H]5CC(C)(C)CC[C@]5(C(=O)NCCNCCN)CC[C@@]4(C)[C@]3(C)CC[C@H]2C1(C)C
inactive: [1] 70.1% | [2] 73.5% | [3] 67.3% | [15] 44.9% | [16] 74.3% | [17] 92.8% | [18] 70.3%
active: [4] -86.7% | [5] -69.8% | [6] -45.3% | [7] -86.9% | [8] -71.1% | [9] -95.3% | [10] -92.7% | [11] -45.3% | [12] -47.2% | [13] -71.2% | [14] -66.5% | [19] -42.3% | [20] -81.4%

CCCCN(CCCC)CCCn1c(-c2ccccc2)ccc1-c1ccccc1
inactive: [1] 52.9% | [2] 53.6% | [3] 86.7% | [4] 87.9% | [5] 67.7% | [6] 44.7% | [7] 58.3% | [8] 76% | [9] 72.7% | [10] 61.3% | [11] 68.3% | [12] 52.2% | [13] 86.2% | [14] 22.9% | [15] 82.8% | [16] 73.7% | [17] 60% | [18] 67.4% | [19] 90.1% | [20] 77.6%

N#CN1CC[C@H](C(=O)Nc2cc3cc(C(N)=O)ccc3cn2)C1
active: [1] -8.58% | [2] -10% | [4] -27.1% | [5] 6.93% | [6] -6.94% | [7] -50% | [8] 1.68% | [9] 4.19% | [10] -70.1% | [11] 7.18% | [12] 2.99% | [13] -21.8% | [14] -0.49% | [15] -52.3% | [16] -9.68% | [17] 2.85% | [18] -35.9% | [19] -27.9% | [20] -26.5%
inactive: [3] 13.6%

Cc1cc(NS(=O)(=O)c2ccc(-c3cnc(C4CC4)o3)cc2)ccc1Cl
inactive: [1] 24.3% | [2] 58.4% | [3] 44.7% | [4] 34.1% | [6] 60.7% | [8] 15.3% | [9] 33.7% | [11] 14.3% | [12] 10.2% | [13] 46.3% | [14] 33.9% | [16] 49.4% | [19] 45%
active: [5] 7.65% | [7] -11.7% | [10] -13.7% | [15] -10.7% | [17] 1.8% | [18] -28.6% | [20] 4.78%

Cc1ccc(C2Oc3ccccc3C3CC(c4cccs4)=NN32)cc1 (stereo not given)
inactive: [1] 93.4% | [2] 84.7% | [3] 91.5% | [4] 105% | [5] 101% | [6] 81.7% | [7] 88.7% | [8] 103% | [9] 99.8% | [10] 104% | [11] 97% | [12] 101% | [13] 95.1% | [14] 91.3% | [15] 101% | [16] 91.4% | [17] 99% | [18] 90.1% | [19] 98.6% | [20] 99.3%

O=C1c2cccc3cccc(c23)C(=O)N1CCCCCN1CCN(CCCCCOc2ccc(-c3nc4ccc(N5CCOCC5)cc4[nH]3)cc2)CC1
inactive: [1] 98.9% | [2] 78.9% | [3] 103% | [4] 97.4% | [5] 27.5% | [6] 49.2% | [7] 73.7% | [8] 21.3% | [9] 109% | [10] 96.5% | [11] 97.4% | [12] 19.6% | [13] 82.6% | [14] 108% | [16] 136% | [17] 16.3% | [18] 54.4% | [19] 56.3% | [20] 50.6%
active: [15] -11.5%

CON1C(=O)CC[C@]2(C)[C@H]3CC[C@@H]4C([C@@]5(C)CCC(=O)O5)CC[C@@]4(C)[C@]3(C)CC[C@H]2C1(C)C (stereo not given in full)
inactive: [1] 95.6% | [2] 94.9% | [3] 108% | [4] 98.4% | [5] 103% | [6] 95.3% | [7] 85.9% | [8] 102% | [9] 100% | [10] 124% | [11] 107% | [12] 83% | [13] 105% | [14] 96.5% | [15] 98% | [16] 97.4% | [17] 104% | [18] 99.8% | [19] 107% | [20] 97%

COc1ccc(CCNc2nc3c(c(=O)n(Cc4ccc(Br)cc4)c(=O)n3C)n2C)cc1OC
inactive: [1] 84.1% | [2] 86.6% | [3] 93.8% | [4] 113% | [5] 96.9% | [6] 92.8% | [7] 84.2% | [8] 90% | [9] 102% | [10] 103% | [11] 107% | [12] 69.8% | [13] 87.2% | [14] 81.9% | [15] 120% | [16] 92.6% | [17] 89.1% | [18] 88.5% | [19] 92.4% | [20] 101%

COc1cc2c(cc1-c1c(C)noc1C)ncc1nc(C3CCCCC3)n([C@H](C)COC(F)F)c12
inactive: [1] 59.9% | [2] 53.5% | [3] 40.3% | [4] 39.4% | [5] 53.2% | [6] 34.9% | [7] 25.2% | [8] 33.4% | [9] 48.7% | [10] 24.7% | [11] 63.8% | [12] 24.6% | [13] 69.3% | [14] 41.9% | [15] 52.6% | [16] 58.8% | [17] 52.4% | [18] 34.7% | [19] 31.4% | [20] 39.9%

CN1CCN(CCCOc2cccc3nc(Nc4cc(Cl)cc(Cl)c4)ccc23)CC1
active: [2] -10.9% | [3] 3.59% | [5] -37% | [6] 3.95% | [7] -18.3% | [8] 0.988% | [10] -67.4% | [11] -23.8% | [12] -54.7% | [13] -53.5% | [14] -44.6% | [18] 7.62% | [19] -44.6% | [20] -55.7%
inactive: [1] 36.7% | [4] 19.8% | [9] 37.3% | [15] 38.8% | [16] 16% | [17] 40.2%

COc1cccc(-c2nc3sccn3c2-c2ccnc(NCCCNS(=O)(=O)c3cccc(F)c3)c2)c1
inactive: [1] 21.3% | [2] 19.1% | [3] 72% | [4] 33.4% | [5] 44.9% | [6] 49.5% | [7] 18.1% | [8] 18.1% | [9] 52.6% | [10] 19% | [11] 31.9% | [12] 11.4% | [13] 28.1% | [14] 65.4% | [15] 66.7% | [16] 40.9% | [18] 70% | [19] 20.6% | [20] 10.9%
active: [17] 9.57%
